Data published in PubChem BioAssay (Tox21).
Results filed as inconclusive are left out. Entries that show only a call come without a potency. Values without a mark were called inactive. The source made the active and inactive calls. Calls follow the shape of the full dose curve.
Potency is read from the fitted curve at half-maximal effect.

Each molecule was assayed against Beta-2 adrenergic receptor (Homo sapiens) (UniProt P07550) (assay: Adrenergic beta2 receptor (ADRB2) small molecule antagonists, cell-based qHTS assay (AID 1963592; also: nearly all actives have a fitted effect of over 50% in size)). Conditions: CHO-ADRB2 cells, isoproterenol-stimulated cAMP HTRF ratio, 0.5 h; series mostly up to 92.4 µM.
Beta-2 adrenergic receptor (Homo sapiens), sequence (P07550 whole entry, looked up): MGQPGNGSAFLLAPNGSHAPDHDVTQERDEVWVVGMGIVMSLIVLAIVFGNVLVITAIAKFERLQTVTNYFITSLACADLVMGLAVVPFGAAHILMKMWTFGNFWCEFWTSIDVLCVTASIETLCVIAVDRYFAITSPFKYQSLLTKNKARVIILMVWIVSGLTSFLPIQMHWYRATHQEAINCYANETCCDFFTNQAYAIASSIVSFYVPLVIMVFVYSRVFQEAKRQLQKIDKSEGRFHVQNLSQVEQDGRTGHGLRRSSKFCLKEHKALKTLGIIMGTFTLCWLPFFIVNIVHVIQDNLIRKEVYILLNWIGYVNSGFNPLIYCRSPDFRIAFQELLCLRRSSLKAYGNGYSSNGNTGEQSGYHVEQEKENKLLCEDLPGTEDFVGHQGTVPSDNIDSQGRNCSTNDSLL
Excerpt: U.S. Tox21 Program National Center for Advancing Translational Sciences [NCATS] Division of Preclinical Innovation [DPI] U.S. Environmental Protection Agency [EPA] National Institutes of Environmental Health Sciences [NIEHS] National Toxicology Program [NTP] U.S. Food and Drug Administration [FDA] Tox21 Assay Overview: Beta adrenergic receptors (Beta-ARs) belong to the G-protein coupled receptor (GPCR) superfamily, includes three subtypes - beta1, beta2, and beta3. Beta1-AR is the predominant receptor subtype expressed in the heart, and beta2-AR is expressed in the kidney, lung, blood vessel and in the heart, and beta3 is found in the adipocytes. Beta1 and 2 ARs couple to Gs protein and elevate cyclic adenosine mono phosphate (cAMP), which activates protein kinase A and leads to the downstream signaling responsible for the physiological actions. Beta-AR agonists or antagonists are the most prescribed therapeutic agents for heart failure and asthma, and these were one of the first target receptors for the rational drug design. Tox21 10K compound library was screened using the cAMP-Gs dynamic assay (Cisbio Bioassays, Shelton, CT) to identify agonists/antagonists of the Gs-coupled human adrenergic, beta2 receptor (ADRB2) in the CHO-ADRB2 cell line (Codex BioSolutions, Inc. Gaithersburg, MD), which stably over-expresses ADRB2. The principle of cAMP-Gs dynamic assay is based on HTRF technology, which facilitates the fluorescence resonance energy transfer (FRET) between donor Europium cryptate and acceptor d2-labeled cAMP. The cAMP generated within cells competes with the red acceptor, d2-labled cAMP, for binding to the monoclonal anti-cAMP-cryptate (Europium donor). An increase in intracellular cAMP leads to the disruption of FRET signal, and the signal is inversely proportional to the cAMP concentration. Propranolol HCl (Sigma-Aldrich, St. Louis, MO) was used as a positive control in the screening.
Tox21 Assay Protocol Summary: CHO-ADRB2 cells were dispensed at 1,000/well in 4uL assay medium into white/solid 1536-well plates (Greiner Bio-One North America Inc., Monroe, NC) using a Multidrop Combi dispenser (ThermoFisher Scientific, Waltham, MA). The assay plates were incubated at 37C and 5% CO2 for an overnight (18-20hr). Then positive control and test compounds dissolved in DMSO were transferred to the assay plates at 23nL using a Pintool station (Wako, San Diego, CA). Following the compound and positive control transfer, 1uL agonist-stimulation mix containing 1nM Isoproterenol HCl, 100uM IBMX and 25uM Ro-20-1724 was added to each well of the assay plates using BioRAPTR Flying Reagent Dispenser (FRD, Beckman Coulter, Brea, CA). The assay plates were incubated at room temperature for 0.5hr. Then 2.5ul each d2-labled cAMP and anti-cAMP-cryptate solutions were added separately to each well of the assay plates using an FRD and the assay plates were incubated at room temperature for 1hr. The fluorescence signal was measured at two different wavelengths (665nm and 615nm) using an Envision plate reader (Perkin Elmer, Shelton, CT). Data were expressed as the ratio of 665 nm/615 nm.
`CCC(C)(CCC(C)C)C(=O)[O-].CCC(C)(CCC(C)C)C(=O)[O-].[Zn+2]` (stereo not given) was tested, and the Potency was “inactive”. With `CCCCNCC` the Potency was “inactive”. For `O=C1NC(=O)[C@@H]2CC=CC[C@H]12`, the Potency was “inactive”. With `CCC(C)OC(C)CC` (stereo not given) the Potency was “inactive”. For `CC(C)(C)CC(C)(C)c1ccc(O)c(Cc2ccc(Cl)cc2Cl)c1`, the Potency was “inactive”. With `NC(=O)Cn1c(=O)cc(CCN2CCN(c3nccc4sccc34)CC2)c2ccc(F)cc21` the Potency was 27.3 µM (active). In the case of `Cc1ccc(O)c(O)c1`, the Potency is reported as “inactive”. `CC(C)COC(=O)/C=C/c1ccccc1` was tested, and the Potency was “inactive”. With `COc1cc([C@@H]2c3cc4c(cc3[C@@H](O[C@@H]3O[C@@H]5CO[C@@H](C)O[C@H]5[C@H](O)[C@H]3O)[C@H]3COC(=O)[C@H]23)OCO4)cc(OC)c1O` the Potency was “inactive”. In the case of `CCOC(=O)COC(=O)c1cc(Oc2ccc(C(F)(F)F)cc2Cl)ccc1[N+](=O)[O-]`, the Potency is reported as 61.1 µM (active). For `NCc1ccccc1`, the Potency was “inactive”. In the case of `CN(C)C(=O)COC(=O)Cc1ccc(OC(=O)c2ccc(N=C(N)N)cc2)cc1`, the Potency is reported as “inactive”. `CC(C)COC(=O)CCCCC(=O)OCC(C)C` was tested, and the Potency was “inactive”. For `O=C(CS(=O)Cc1ccco1)NC/C=C\COc1cc(CN2CCCCC2)ccn1` (stereo not given), the Potency was “inactive”. `CC(=O)Nc1ccccc1O` was tested, and the Potency was “inactive”. `CCC(C)n1ncn(-c2ccc(N3CCN(c4ccc(OC[C@H]5CO[C@](Cn6cncn6)(c6ccc(Cl)cc6Cl)O5)cc4)CC3)cc2)c1=O` (stereo not given in full) was tested, and the Potency was “inactive”. With `Cc1cccc(C)c1NC(=O)C(C)N` (stereo not given) the Potency was “inactive”. In the case of `C=Cc1ccc(O)c(OC)c1`, the Potency is reported as “inactive”. For `CCCCCc1ccc(O)cc1`, the Potency was “inactive”. With `CS(=O)(=O)c1ccc([C@@H](O)[C@@H](CF)NC(=O)C(Cl)Cl)cc1` the Potency was “inactive”. `C[C@@H](C1=C(CCN(C)C)Cc2ccccc21)c1ccccn1` was tested, and the Potency was “inactive”. With `CCCCCCCCCCC[C@@H](C[C@@H]1OC(=O)[C@H]1CCCCCC)OC(=O)[C@H](CC(C)C)NC=O` the Potency was “inactive”. With `Cc1ccc2c(Br)cc(Br)c(O)c2n1` the Potency was “inactive”. `O=C(Nc1ccc(Cl)c(Cl)c1)c1cc(Cl)cc(Cl)c1O` was tested, and the Potency was 24.3 µM (active). In the case of `C=C[Si](OCC)(OCC)OCC`, the Potency is reported as “inactive”. `O=C1CCCc2c1cc1ccc3cccc4ccc2c1c34` was tested, and the Potency was “inactive”. `CN(C/C=C/C#CC(C)(C)C)Cc1cccc2ccccc12` was tested, and the Potency was “inactive”. `C[N+]1(C)CCC(OC(=O)C(O)(c2ccccc2)C2CCCC2)C1` (stereo not given) was tested, and the Potency was “inactive”. With `NCCN1CCOCC1` the Potency was “inactive”. `CCCC1CCC(=O)CC1` was tested, and the Potency was “inactive”. In the case of `O=C(/C=C/c1ccccc1)OCCc1ccccc1`, the Potency is reported as “inactive”. In the case of `COc1cc2c(cc1OC)-c1cc(=Nc3c(C)cc(C)cc3C)n(C)c(=O)n1CC2`, the Potency is reported as “inactive”. For `CNCC[C@@H](Oc1ccccc1C)c1ccccc1`, the Potency was “inactive”. For `CC1CCCCN1CCCOC(=O)c1ccc(OC2CCCCC2)cc1` (stereo not given), the Potency was “inactive”. For `CCCCCCCCCCCCCCCC(=O)OCC`, the Potency was “inactive”. `[O-][n+]1ccccc1SSc1cccc[n+]1[O-]` was tested, and the activity change, negative = inhibition was 11.4% [at 19 µM]. In the case of `C[N+](C)(C)CCOC(N)=O`, the Potency is reported as “inactive”. With `CCCCCCOc1ccc(O)cc1` the Potency was “inactive”. For `CCCCOC(=O)c1ccccc1`, the Potency was “inactive”. In the case of `CCCC(=O)OC(C)(C)Cc1ccccc1`, the Potency is reported as “inactive”.
